Measurements taken from PubChem BioAssay AID1159580 (chemical genetic matrix, 2015).
The whole screen tested about 5,500 compounds, of which about 2,000 (36%) were called active. Another 18% or so got no clear call; they are omitted. Cut-off read from the data, not from the text of the source: active = normalized growth mostly below about 0.91 (no sharp cut-off); inconclusive = no clear call, values can overlap the other calls; inactive = mostly above about 0.92. This is one part of the list.

Experiment: chemical genetic growth profiling, strain panel (AID 1159580);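 note: tested at 20 µM; growth read once vehicle control cultures reached saturation at 30 °C; 1 = growth at the plate median or of vehicle wells; lower values mean less growth of the strain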
Conditions: growth OD
[1] = S. cerevisiae deletion strains, locus YBR229C, strain ROT2, hits give low values
[2] = S. cerevisiae deletion strains, locus YDL101C, strain DUN1, hits give low values
[3] = S. cerevisiae deletion strains, locus YDL134C, strain PPH21, hits give low values
[4] = S. cerevisiae deletion strains, locus YDR150W, strain NUM1, hits give low values
[5] = S. cerevisiae deletion strains, locus YEL061C, strain CIN8, hits give low values
[6] = S. cerevisiae deletion strains, locus YGR078C, strain PAC10, hits give low values
[7] = S. cerevisiae deletion strains, locus YHR030C, strain SLT2, hits give low values
[8] = S. cerevisiae deletion strains, locus YJR043C, strain POL32, hits give low values
[9] = S. cerevisiae deletion strains, locus YJR075W, strain HOC1, hits give low values
[10] = S. cerevisiae deletion strains, locus YKL190W, strain CNB1, hits give low values
[11] = S. cerevisiae deletion strains, locus YLR039C, strain RIC1, hits give low values
[12] = S. cerevisiae deletion strains, locus YLR262C, strain YPT6, hits give low values
[13] = S. cerevisiae deletion strains, locus YMR263W, strain SAP30, hits give low values
[14] = S. cerevisiae deletion strains, locus YNL153C, strain GIM3, hits give low values
[15] = S. cerevisiae deletion strains, locus YPL055C, strain LGE1, hits give low values
[16] = S. cerevisiae strains, strain wild type, hits give low values
[17] = S. cerevisiae deletion strains, locus YMR307W, strain GAS1, hits give low values

Measured: normalized growth

C#CCOc1c(Cl)cccc1Cl
inactive: S. cerevisiae deletion strains, locus YAL013W, strain DEP1, hits give low values 0.97 | [1] 0.989 | S. cerevisiae deletion strains, locus YCL061C, strain MRC1, hits give low values 0.954 | [2] 0.962 | [3] 1.01 | [4] 0.937 | [5] 1.01 | [6] 0.992 | [7] 0.995 | S. cerevisiae deletion strains, locus YHR087W, strain rtc3, hits give low values 1.04 | [8] 0.972 | [9] 1.03 | [10] 1.01 | [11] 0.872 | S. cerevisiae deletion strains, locus YLR058C, strain SHM2 (second series), hits give low values 1.01 | S. cerevisiae deletion strains, locus YLR085C, strain ARP6, hits give low values 0.966 | [12] 0.838 | S. cerevisiae deletion strains, locus YML094W, strain GIM5, hits give low values 0.987 | S. cerevisiae deletion strains, locus YMR219W, strain ESC1, hits give low values 0.995 | [13] 0.998 | [14] 0.982 | S. cerevisiae deletion strains, locus YNL298W, strain CLA4 (second series), hits give low values 0.982 | S. cerevisiae deletion strains, locus YNL322C, strain KRE1, hits give low values 0.986 | S. cerevisiae deletion strains, locus YNR030W, strain Alg12, hits give low values 1.01 | [15] 0.985 | S. cerevisiae deletion strains, locus YPL241C, strain CIN2, hits give low values 0.989 | S. cerevisiae deletion strains, locus YPR135W, strain CTF4, hits give low values 0.998 | [16] 0.999

CN1CCC(c2c[nH]c3ccc(O)cc23)CC1
inactive: S. cerevisiae deletion strains, locus YAL040C, strain CLN3, hits give low values 0.986 | S. cerevisiae deletion strains, locus YCL061C, strain MRC1 (second series), hits give low values 1.01 | [4] 1.01 | S. cerevisiae deletion strains, locus YDR363W, strain ESC2, hits give low values 1 | S. cerevisiae deletion strains, locus YER002W, strain NOP16, hits give low values 0.987 | [9] 1.01 | [17] 0.988 | [14] 0.948 | S. cerevisiae deletion strains, locus YNL175C, strain NOP13, hits give low values 1.01 | S. cerevisiae deletion strains, locus YNL197C, strain WHI3, hits give low values 0.999 | S. cerevisiae deletion strains, locus YNL224C, strain SQS1, hits give low values 1.02 | S. cerevisiae deletion strains, locus YOR083W, strain WHI5 (second series), hits give low values 1.04 | [15] 0.996

CSCCC(NC=O)C(=O)NC(C)C(=O)O (stereo unspecified)
inactive: S. cerevisiae deletion strains, locus YBR021W, strain FUR4, hits give low values 0.982 | [1] 0.989 | S. cerevisiae deletion strains, locus YCL029C, strain bik1, hits give low values 0.983 | S. cerevisiae deletion strains, locus YDL035C, strain GPR1, hits give low values 1.01 | S. cerevisiae deletion strains, locus YDL074C, strain BRE1, hits give low values 1.02 | [2] 0.998 | [3] 0.989 | S. cerevisiae deletion strains, locus YDL185W, strain tfp1, hits give low values 0.977 | S. cerevisiae deletion strains, locus YDL192W, strain arf1, hits give low values 0.972 | S. cerevisiae deletion strains, locus YDR101C, strain arx1, hits give low values 0.983 | S. cerevisiae deletion strains, locus YDR162C, strain NBP2, hits give low values 0.997 | S. cerevisiae deletion strains, locus YDR318W, strain mcm21, hits give low values 0.988 | S. cerevisiae deletion strains, locus YDR388W, hits give low values 0.985 | S. cerevisiae deletion strains, locus YDR502C, strain sam2, hits give low values 0.992 | [5] 0.995 | S. cerevisiae deletion strains, locus YER110C, hits give low values 0.976 | S. cerevisiae deletion strains, locus YER155C, strain BEM2, hits give low values 0.993 | S. cerevisiae deletion strains, locus YER167W, strain BCK2, hits give low values 0.988 | S. cerevisiae deletion strains, locus YGL078C, strain dbp3, hits give low values 0.978 | S. cerevisiae deletion strains, locus YGL086W, strain mad1, hits give low values 0.996 | S. cerevisiae deletion strains, locus YGL248W, strain PDE1, hits give low values 1.01 | [6] 1.03 | S. cerevisiae deletion strains, locus YGR135W, strain pre9, hits give low values 0.984 | S. cerevisiae deletion strains, locus YGR229C, strain SMI1, hits give low values 0.995 | S. cerevisiae deletion strains, locus YGR252W, strain gcn5, hits give low values 0.972 | [7] 0.989 | S. cerevisiae deletion strains, locus YHR079C, strain IRE1 (second series), hits give low values 0.988 | S. cerevisiae deletion strains, locus YHR094C, strain hxt1, hits give low values 0.978 | S. cerevisiae deletion strains, locus YHR129C, strain ARP1, hits give low values 0.996 | S. cerevisiae deletion strains, locus YHR200W, strain rpn10, hits give low values 0.987 | S. cerevisiae deletion strains, locus YIL066C, strain RNR3, hits give low values 1 | S. cerevisiae deletion strains, locus YIL073C, strain SPO22, hits give low values 0.943 | S. cerevisiae deletion strains, locus YIL125W, strain kgd1, hits give low values 0.987 | S. cerevisiae deletion strains, locus YIR030C, strain dcg1, hits give low values 0.983 | S. cerevisiae deletion strains, locus YJL095W, strain BCK1, hits give low values 1.04 | S. cerevisiae deletion strains, locus YJL134W, strain LCB3, hits give low values 0.991 | S. cerevisiae deletion strains, locus YJL168C, strain set2, hits give low values 0.985 | S. cerevisiae deletion strains, locus YJL187C, strain SWE1 (second series), hits give low values 1.01 | [8] 1.02 | [9] 1.01 | S. cerevisiae deletion strains, locus YKL009W, strain mrt4, hits give low values 0.974 | S. cerevisiae deletion strains, locus YKL068W, hits give low values 0.986 | S. cerevisiae deletion strains, locus YKL085W, strain MDH1 (second series), hits give low values 1.01 | S. cerevisiae deletion strains, locus YKL085W, strain MDH1, hits give low values 1.01 | [10] 1 | S. cerevisiae deletion strains, locus YKR001C, strain vps1, hits give low values 0.988 | [11] 1.01 | S. cerevisiae deletion strains, locus YLR058C, strain SHM2, hits give low values 0.996 | S. cerevisiae deletion strains, locus YLR102C, strain apc9, hits give low values 0.98 | [12] 1.04 | S. cerevisiae deletion strains, locus YLR268W, strain sec22, hits give low values 0.987 | S. cerevisiae deletion strains, locus YLR330W, strain CHS5, hits give low values 0.99 | S. cerevisiae deletion strains, locus YLR342W, strain FKS1 (second series), hits give low values 0.987 | S. cerevisiae deletion strains, locus YLR371W, strain rom2, hits give low values 0.972 | S. cerevisiae deletion strains, locus YLR418C, strain cdc73, hits give low values 0.994 | S. cerevisiae deletion strains, locus YML016C, strain PPZ1, hits give low values 0.993 | S. cerevisiae deletion strains, locus YML032C, strain rad52, hits give low values 0.987 | S. cerevisiae deletion strains, locus YML124C, strain tub3, hits give low values 0.981 | S. cerevisiae deletion strains, locus YMR078C, strain ctf18, hits give low values 0.984 | S. cerevisiae deletion strains, locus YMR223W, strain ubp8, hits give low values 0.986 | [13] 1.01 | [17] 0.872 | S. cerevisiae deletion strains, locus YNL067W, strain RPL9B, hits give low values 1.03 | [14] 1.04 | S. cerevisiae deletion strains, locus YNL233W, strain BNI4, hits give low values 1.01 | S. cerevisiae deletion strains, locus YNL250W, strain rad50, hits give low values 0.983 | S. cerevisiae deletion strains, locus YNL271C, strain bni1, hits give low values 0.968 | S. cerevisiae deletion strains, locus YNL298W, strain CLA4, hits give low values 0.99 | S. cerevisiae deletion strains, locus YNL307C, strain MCK1, hits give low values 0.989 | S. cerevisiae deletion strains, locus YNR052C, strain pop2, hits give low values 0.983 | S. cerevisiae deletion strains, locus YOL006C, strain TOP1, hits give low values 1.05 | S. cerevisiae deletion strains, locus YOL012C, strain htz1 1.02 | S. cerevisiae deletion strains, locus YOL147C, strain pex11, hits give low values 0.983 | S. cerevisiae deletion strains, locus YOR061W, strain CKA2, hits give low values 0.993 | S. cerevisiae deletion strains, locus YOR069W, strain VPS5, hits give low values 0.983 | S. cerevisiae deletion strains, locus YOR136W, strain idh2, hits give low values 0.995 | S. cerevisiae deletion strains, locus YOR144C, strain elg1, hits give low values 0.984 | S. cerevisiae deletion strains, locus YOR184W, strain ser1, hits give low values 0.995 | S. cerevisiae deletion strains, locus YOR316C, strain cot1, hits give low values 0.972 | S. cerevisiae deletion strains, locus YPR119W, strain clb2, hits give low values 0.991 | S. cerevisiae deletion strains, locus YPR141C, strain kar3, hits give low values 0.978 | S. cerevisiae deletion strains, locus YPR163C, strain tif3, hits give low values 0.988 | S. cerevisiae deletion strains, locus YPR167C, strain met16, hits give low values 0.978 | S. cerevisiae deletion strains, strain wtn01, hits give low values 0.992 | [16] 0.996
